The supplement of paper PMC8728848
Shown is part of a subset that was picked to be rich in the strongest signals.

Experiments:
Experiment in all cases: glycan array binding signal (z-score within array); higher = stronger binding
Settings in all cases: glycan notation: IUPAC condensed, linker removed
[1] = molecular target: Fuc(a1-2)Gal(b1-3)GlcNAc(b1-3)[Neu5Ac(a2-6)Gal(b1-4)GlcNAc(b1-6)]Gal(b1-4)Glc
Summary of the method: (§1)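 The binding signal is a Z-score computed within each array and averaged over linkers. Arrays of the same protein sequence at different concentrations or buffers were also averaged together. Data originate from 3228 arrays in the Consortium for Functional Glycomics database, kept only where the protein sequence was available.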

[2] = molecular target: Fuc(a1-2)Gal(b1-3)[Fuc(a1-4)]GlcNAc(b1-2)Man(a1-3)[Fuc(a1-2)Gal(b1-3)[Fuc(a1-4)]GlcNAc(b1-2)Man(a1-6)]Man(b1-4)GlcNAc(b1-4)[Fuc(a1-6)]GlcNAc(b1-4)[Fuc(a1-6)]GlcNAc
Summary of the method: as §1

Fuc(a1-2)Gal(b1-4)Glc = molecular target: Fuc(a1-2)Gal(b1-4)Glc
Summary of the method: as §1

Fuc(a1-2)Gal(b1-4)Glc6S = molecular target: Fuc(a1-2)Gal(b1-4)Glc6S
Summary of the method: as §1

Fuc(a1-2)Gal(b1-4)GlcNAc = molecular target: Fuc(a1-2)Gal(b1-4)GlcNAc
Summary of the method: as §1

[3] = molecular target: Fuc(a1-2)Gal(b1-4)GlcNAc(b1-3)[Fuc(a1-2)Gal(b1-4)GlcNAc(b1-6)]GalNAc
Summary of the method: as §1

[4] = molecular target: Fuc(a1-2)Gal(b1-4)GlcNAc(b1-6)GalNAc
Summary of the method: as §1

[5] = molecular target: Fuc(a1-2)Gal(b1-4)GlcNAc6S
Summary of the method: as §1

[6] = molecular target: Fuc(a1-2)Gal(b1-4)[Fuc(a1-3)]GlcNAc(b1-2)Man(a1-3)[Fuc(a1-2)Gal(b1-4)[Fuc(a1-3)]GlcNAc(b1-2)Man(a1-6)]Man(b1-4)GlcNAc(b1-4)[Fuc(a1-6)]GlcNAc
Summary of the method: as §1

[7] = molecular target: Fuc(a1-2)Gal6S(b1-3)GlcNAc
Summary of the method: as §1

Fuc(a1-2)Gal6S(b1-4)Glc = molecular target: Fuc(a1-2)Gal6S(b1-4)Glc
Summary of the method: as §1

[8] = molecular target: Fuc(a1-2)Gal6S(b1-4)Glc6S
Summary of the method: as §1

Fuc(a1-2)[Gal(a1-3)]Gal = molecular target: Fuc(a1-2)[Gal(a1-3)]Gal
Summary of the method: as §1

[9] = molecular target: Fuc(a1-2)[Gal(a1-3)]Gal(b1-4)GlcNAc(b1-2)Man(a1-3)[Fuc(a1-2)[Gal(a1-3)]Gal(b1-4)GlcNAc(b1-2)Man(a1-6)]Man(b1-4)GlcNAc(b1-4)GlcNAc
Summary of the method: as §1

[10] = molecular target: Fuc(a1-2)[Gal(a1-3)]Gal(b1-4)[Fuc(a1-3)]GlcNAc(b1-3)GalNAc
Summary of the method: as §1

[11] = molecular target: Fuc(a1-2)[Gal(a1-4)]Gal(b1-4)GalNAc
Summary of the method: as §1

[12] = molecular target: Fuc(a1-2)[Gal(a1-4)]Gal(b1-4)GlcNAc
Summary of the method: as §1

[13] = molecular target: Fuc(a1-2)[GalNAc(a1-4)]Gal(b1-4)GlcNAc
Summary of the method: as §1

[14] = molecular target: Fuc(a1-3)[Gal(b1-4)]GlcNAc(b1-6)[Gal(b1-3)GlcNAc(b1-3)]Gal(b1-4)Glc
Summary of the method: as §1

[15] = molecular target: Fuc(a1-3)[GalNAc(b1-4)]GlcNAc6S
Summary of the method: as §1

[16] = molecular target: Gal(a1-3)Gal(b1-4)GlcNAc(b1-2)Man(a1-3)[Gal(a1-3)Gal(b1-4)GlcNAc(b1-2)Man(a1-6)]Man(b1-4)GlcNAc(b1-4)GlcNAc
Summary of the method: as §1

[17] = molecular target: Gal(a1-4)Gal(b1-4)GlcNAc(b1-2)Man(a1-3)[Gal(a1-4)Gal(b1-4)GlcNAc(b1-2)Man(a1-6)]Man(b1-4)GlcNAc(b1-4)GlcNAc
Summary of the method: as §1

Gal(a1-4)GlcNAc = molecular target: Gal(a1-4)GlcNAc
Summary of the method: as §1

[18] = molecular target: Gal(b1-3)GalNAc(b1-4)[Neu5Ac(a2-3)]Gal(b1-4)Glc
Summary of the method: as §1

[19] = molecular target: Gal(b1-3)GlcNAc(a1-6)Gal(b1-4)GlcNAc
Summary of the method: as §1

[20] = molecular target: Gal(b1-3)GlcNAc(b1-2)Man(a1-3)[Gal(b1-3)GlcNAc(b1-2)Man(a1-6)]Man(b1-4)GlcNAc(b1-4)GlcNAc
Summary of the method: as §1

[21] = molecular target: Gal(b1-3)GlcNAc(b1-2)Man(a1-3)[Gal(b1-3)GlcNAc(b1-2)Man(a1-6)]Man(b1-4)GlcNAc(b1-4)[Fuc(a1-6)]GlcNAc
Summary of the method: as §1

[22] = molecular target: Gal(b1-3)[Fuc(a1-4)]GlcNAc(b1-6)GalNAc
Summary of the method: as §1

[23] = molecular target: Gal(b1-3)[Neu5Ac(a2-6)]GlcNAc(a1-4)Gal(b1-4)Glc
Summary of the method: as §1

[24] = molecular target: Gal(b1-3)[Neu5Ac(a2-6)]GlcNAc(b1-4)Gal(b1-4)Glc
Summary of the method: as §1

B1: UEA-I (Ulex europaeus), P22972 (protein)
chain: SDDLSFKFKNFSQNGKDLSFQGDASVIETGVLQLNKVGNNLPDETGGIARYIAPIHIWNCNTGEVASFITSFSFFMETSANPKAATDGLTFFLAPPDSPLRRAGGYFGLFEDTKDNDSSYQTVAVEFDTIGSPVNFDDPGFPHIGIDVNRVKSINAERWNKRYGLNNVANVEIIYEASSKTLTASLTYPSDQTSISVTSIVDLKEILPEWVSVGFSGGTYIGRQATHEVLNWYFTSNLINTNS
- glycan array binding signal (z-score) [1]: -0.101
- glycan array binding signal (z-score) [2]: -0.186
- glycan array binding signal (z-score) (Fuc(a1-2)Gal(b1-4)Glc): 4.65
- glycan array binding signal (z-score) (Fuc(a1-2)Gal(b1-4)Glc6S): 8.87
- glycan array binding signal (z-score) (Fuc(a1-2)Gal(b1-4)GlcNAc): 5.04
- glycan array binding signal (z-score) [3]: 5.44
- glycan array binding signal (z-score) [4]: 4.28
- glycan array binding signal (z-score) [5]: 5.67
- glycan array binding signal (z-score) [6]: -0.035
- glycan array binding signal (z-score) [7]: -0.194
- glycan array binding signal (z-score) (Fuc(a1-2)Gal6S(b1-4)Glc): 4.67
- glycan array binding signal (z-score) [8]: 5.33
- glycan array binding signal (z-score) (Fuc(a1-2)[Gal(a1-3)]Gal): -0.199
- glycan array binding signal (z-score) [9]: -0.194
- glycan array binding signal (z-score) [10]: -0.022
- glycan array binding signal (z-score) [11]: 5.51
- glycan array binding signal (z-score) [12]: 5.58
- glycan array binding signal (z-score) [13]: 5.17
- glycan array binding signal (z-score) [14]: -0.103
- glycan array binding signal (z-score) [15]: -0.217
- glycan array binding signal (z-score) [16]: -0.163
- glycan array binding signal (z-score) [17]: 0.015
- glycan array binding signal (z-score) (Gal(a1-4)GlcNAc): -0.168
- glycan array binding signal (z-score) [18]: -0.207
- glycan array binding signal (z-score) [19]: -0.139
- glycan array binding signal (z-score) [20]: -0.101
- glycan array binding signal (z-score) [21]: -0.16
- glycan array binding signal (z-score) [22]: -0.098
- glycan array binding signal (z-score) [23]: -0.409
- glycan array binding signal (z-score) [24]: -0.234
